# Data published in PubChem BioAssay AID1159580 (chemical genetic matrix, 2015).
# Values joined by “and” are separate entries in the source; they are usually repeats but may differ in a detail not shown here. Identical values can stand only once. Screen size: about 5,500 compounds; about 2,000 (36%) were called active. About 18% were inconclusive and are not listed. This is one part of the list. Values without a mark were called inactive. No stated cut-off is given here; in the data, active means normalized growth mostly below about 0.91 (no sharp cut-off); inconclusive means no clear call, values can overlap the other calls; inactive means mostly above about 0.92.
# Assay: chemical genetic growth profiling, strain panel (AID 1159580);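 further: tested at 20 µM; growth read once vehicle control cultures reached saturation at 30 °C; 1 = growth at the plate median or of vehicle wells; lower values mean less growth of the strain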
# Conditions: S. cerevisiae deletion strains, growth OD
structure (smiles),measurement,setting,value
CCn1cc(C(=O)O)c(=O)c2ccc(C)nc21,normalized growth,"locus YAL013W, strain DEP1, hits give low values",0.938 and 0.977
same,normalized growth,"locus YAL021C, strain ccr4, hits give low values",0.805 (active)
same,normalized growth,"locus YAL026C, strain drs2, hits give low values",0.855 (active)
same,normalized growth,"locus YAL030W, strain snc1, hits give low values",0.917 (active)
same,normalized growth,"locus YAL040C, strain CLN3, hits give low values",0.961
same,normalized growth,"locus YBL061C, strain skt5, hits give low values",0.928
same,normalized growth,"locus YBR009C, strain hhf1, hits give low values",0.947
same,normalized growth,"locus YBR021W, strain FUR4, hits give low values",1.09
same,normalized growth,"locus YBR023C, strain chs3, hits give low values",0.945
same,normalized growth,"locus YBR171W, strain sec66, hits give low values",0.931
same,normalized growth,"locus YBR229C, strain ROT2, hits give low values",0.914 (active)
same,normalized growth,"locus YBR231C, strain swc5, hits give low values",0.936
same,normalized growth,"locus YBR279W, strain paf1, hits give low values",0.924 (active)
same,normalized growth,"locus YCL011C, strain gbp2, hits give low values",0.939
same,normalized growth,"locus YCL016C, strain dcc1, hits give low values",0.945
same,normalized growth,"locus YCL029C, strain bik1, hits give low values",0.935
same,normalized growth,"locus YCL061C, strain MRC1 (second series), hits give low values",0.961
same,normalized growth,"locus YCL061C, strain MRC1, hits give low values",0.936
same,normalized growth,"locus YCL069W, strain vba3, hits give low values",0.943
same,normalized growth,"locus YCR088W, strain abp1, hits give low values",0.953
same,normalized growth,"locus YDL005C, strain med2, hits give low values",0.983
same,normalized growth,"locus YDL035C, strain GPR1, hits give low values",0.963
same,normalized growth,"locus YDL040C, strain nat1, hits give low values",0.923 (active)
same,normalized growth,"locus YDL074C, strain BRE1, hits give low values",1.06
same,normalized growth,"locus YDL101C, strain DUN1, hits give low values",0.941
same,normalized growth,"locus YDL134C, strain PPH21, hits give low values",0.912
same,normalized growth,"locus YDL185W, strain tfp1, hits give low values",0.924
same,normalized growth,"locus YDL192W, strain arf1, hits give low values",0.9 (active)
same,normalized growth,"locus YDR001C, strain nth1, hits give low values",0.94
same,normalized growth,"locus YDR069C, strain doa4, hits give low values",0.932
same,normalized growth,"locus YDR101C, strain arx1, hits give low values",0.92
same,normalized growth,"locus YDR137W, strain rgp1, hits give low values",0.345 (active)
same,normalized growth,"locus YDR150W, strain NUM1, hits give low values",0.936 and 0.96
same,normalized growth,"locus YDR159W, strain sac3, hits give low values",1.07
same,normalized growth,"locus YDR162C, strain NBP2, hits give low values",0.936
same,normalized growth,"locus YDR195W, strain ref2",0.691 (active)
same,normalized growth,"locus YDR297W, strain sur2, hits give low values",0.928
same,normalized growth,"locus YDR318W, strain mcm21, hits give low values",0.963
same,normalized growth,"locus YDR334W, strain swr1, hits give low values",0.916
same,normalized growth,"locus YDR335W, strain msn5, hits give low values",0.937
same,normalized growth,"locus YDR363W, strain ESC2, hits give low values",0.965
same,normalized growth,"locus YDR388W, hits give low values",0.941
same,normalized growth,"locus YDR392W, strain spt3, hits give low values",1.03
same,normalized growth,"locus YDR502C, strain sam2, hits give low values",0.961
same,normalized growth,"locus YEL003W, strain gim4, hits give low values",0.939
same,normalized growth,"locus YEL037C, strain rad23, hits give low values",0.926
same,normalized growth,"locus YEL061C, strain CIN8 (second series), hits give low values",0.935
same,normalized growth,"locus YEL061C, strain CIN8, hits give low values",0.946
same,normalized growth,"locus YER002W, strain NOP16, hits give low values",0.958
same,normalized growth,"locus YER015W, strain faa2, hits give low values",0.947
same,normalized growth,"locus YER016W, strain bim1, hits give low values",0.924
same,normalized growth,"locus YER110C, hits give low values",0.9
same,normalized growth,"locus YER111C, strain swi4, hits give low values",0.966
same,normalized growth,"locus YER155C, strain BEM2 (second series), hits give low values",0.943
same,normalized growth,"locus YER155C, strain BEM2, hits give low values",0.951
same,normalized growth,"locus YER167W, strain BCK2, hits give low values",0.988
same,normalized growth,"locus YFR010W, strain ubp6, hits give low values",0.974
same,normalized growth,"locus YGL078C, strain dbp3, hits give low values",0.947
same,normalized growth,"locus YGL086W, strain mad1, hits give low values",0.954
same,normalized growth,"locus YGL167C, strain pmr1, hits give low values",0.912 (active)
same,normalized growth,"locus YGL173C, strain kem1, hits give low values",0.799 (active)
same,normalized growth,"locus YGL227W, strain vid30, hits give low values",0.939
same,normalized growth,"locus YGL240W, strain doc1, hits give low values",0.834 (active)
same,normalized growth,"locus YGL248W, strain PDE1, hits give low values",0.906
same,normalized growth,"locus YGL253W, strain hxk2, hits give low values",0.957
same,normalized growth,"locus YGR078C, strain PAC10, hits give low values",0.997
same,normalized growth,"locus YGR135W, strain pre9, hits give low values",0.916
same,normalized growth,"locus YGR229C, strain SMI1, hits give low values",1 and 0.98
same,normalized growth,"locus YHR013C, strain ard1, hits give low values",1.02
same,normalized growth,"locus YHR027C, strain rpn1, hits give low values",0.938
same,normalized growth,"locus YHR030C, strain SLT2, hits give low values",0.921 and 0.918
same,normalized growth,"locus YHR079C, strain IRE1 (second series), hits give low values",0.932
same,normalized growth,"locus YHR079C, strain IRE1, hits give low values",0.97
same,normalized growth,"locus YHR094C, strain hxt1, hits give low values",0.923 (active)
same,normalized growth,"locus YHR129C, strain ARP1, hits give low values",0.918 (active)
same,normalized growth,"locus YHR142W, strain chs7, hits give low values",0.979
same,normalized growth,"locus YHR200W, strain rpn10, hits give low values",0.963
same,normalized growth,"locus YIL066C, strain RNR3, hits give low values",0.972
same,normalized growth,"locus YIL073C, strain SPO22, hits give low values",0.97
same,normalized growth,"locus YIL125W, strain kgd1, hits give low values",0.951
same,normalized growth,"locus YIR030C, strain dcg1, hits give low values",0.914 (active)
same,normalized growth,"locus YJL092W, strain hpr5, hits give low values",0.961
same,normalized growth,"locus YJL095W, strain BCK1 (second series), hits give low values",0.942
same,normalized growth,"locus YJL095W, strain BCK1, hits give low values",0.949 and 0.948
same,normalized growth,"locus YJL115W, strain asf1, hits give low values",0.956
same,normalized growth,"locus YJL129C, strain trk1, hits give low values",0.972
same,normalized growth,"locus YJL134W, strain LCB3, hits give low values",0.92 (active)
same,normalized growth,"locus YJL154C, strain vps35, hits give low values",0.959
same,normalized growth,"locus YJL164C, strain tpk1, hits give low values",0.946
same,normalized growth,"locus YJL166W, strain qcr8, hits give low values",0.94
same,normalized growth,"locus YJL168C, strain set2, hits give low values",0.895 (active)
same,normalized growth,"locus YJL187C, strain SWE1 (second series), hits give low values",0.93
same,normalized growth,"locus YJR043C, strain POL32, hits give low values",0.967
same,normalized growth,"locus YJR066W, strain TOR1, hits give low values",0.899
same,normalized growth,"locus YJR075W, strain HOC1, hits give low values",0.972 and 0.961
